Measured values taken from the supplement of paper PMC11001985.

These targets were tested with C#CCNC(=O)CCSSCCC(=O)NCCc1ccc(C=O)c(C=O)c1 (assay: lysine labeling ratio R10:1 (500 µM / 50 µM probe), SILAC-ABPP in living cells; higher = lower intrinsic lysine reactivity toward the probe, active = 2 or less). Details: HeLa; probe concentrations 500 vs 50 µM.
Outline: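 R, given per lysine, is the filtered median high-probe/low-probe MS1 peptide ratio, with the median then taken across forward and reverse replicates. Cells were living SILAC light and heavy HeLa cells in PBS at room temperature, labelled with 50 µM or 500 µM of an alkyne-tagged, disulfide-linked lysine probe. The ceiling applied is 20.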

UniProt P32004, sequence (P32004 whole entry): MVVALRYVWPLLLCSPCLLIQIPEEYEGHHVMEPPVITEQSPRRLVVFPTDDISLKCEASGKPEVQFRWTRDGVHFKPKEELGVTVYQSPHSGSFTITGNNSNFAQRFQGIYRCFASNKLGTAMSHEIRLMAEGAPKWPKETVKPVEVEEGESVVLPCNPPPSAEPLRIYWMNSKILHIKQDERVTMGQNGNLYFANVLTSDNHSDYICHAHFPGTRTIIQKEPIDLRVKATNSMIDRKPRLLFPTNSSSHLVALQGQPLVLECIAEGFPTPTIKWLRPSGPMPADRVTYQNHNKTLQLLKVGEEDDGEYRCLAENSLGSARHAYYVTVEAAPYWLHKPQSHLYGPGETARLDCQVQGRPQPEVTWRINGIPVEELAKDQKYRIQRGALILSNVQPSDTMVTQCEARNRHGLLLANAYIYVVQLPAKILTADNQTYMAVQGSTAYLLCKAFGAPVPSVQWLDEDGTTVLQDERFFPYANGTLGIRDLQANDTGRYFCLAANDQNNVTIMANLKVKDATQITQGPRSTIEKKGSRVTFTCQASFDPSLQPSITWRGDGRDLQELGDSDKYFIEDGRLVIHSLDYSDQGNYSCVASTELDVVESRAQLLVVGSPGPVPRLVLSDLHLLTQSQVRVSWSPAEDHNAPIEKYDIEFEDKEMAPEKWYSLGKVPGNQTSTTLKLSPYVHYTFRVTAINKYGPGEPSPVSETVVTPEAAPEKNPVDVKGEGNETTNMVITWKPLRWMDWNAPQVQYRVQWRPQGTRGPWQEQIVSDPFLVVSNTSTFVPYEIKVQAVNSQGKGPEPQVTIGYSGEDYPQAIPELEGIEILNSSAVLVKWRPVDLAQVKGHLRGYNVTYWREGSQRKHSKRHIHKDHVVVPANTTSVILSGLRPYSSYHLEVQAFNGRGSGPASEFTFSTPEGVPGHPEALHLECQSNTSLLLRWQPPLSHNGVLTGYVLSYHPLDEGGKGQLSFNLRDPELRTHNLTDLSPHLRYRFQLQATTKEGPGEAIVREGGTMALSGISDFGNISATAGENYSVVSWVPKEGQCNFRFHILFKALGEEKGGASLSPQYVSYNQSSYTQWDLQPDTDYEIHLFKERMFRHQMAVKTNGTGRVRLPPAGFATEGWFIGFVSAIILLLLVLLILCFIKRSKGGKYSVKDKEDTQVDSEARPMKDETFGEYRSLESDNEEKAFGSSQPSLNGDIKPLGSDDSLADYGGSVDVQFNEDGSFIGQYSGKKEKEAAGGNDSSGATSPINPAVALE
UniProt Q9H7Z7, sequence (Q9H7Z7 whole entry): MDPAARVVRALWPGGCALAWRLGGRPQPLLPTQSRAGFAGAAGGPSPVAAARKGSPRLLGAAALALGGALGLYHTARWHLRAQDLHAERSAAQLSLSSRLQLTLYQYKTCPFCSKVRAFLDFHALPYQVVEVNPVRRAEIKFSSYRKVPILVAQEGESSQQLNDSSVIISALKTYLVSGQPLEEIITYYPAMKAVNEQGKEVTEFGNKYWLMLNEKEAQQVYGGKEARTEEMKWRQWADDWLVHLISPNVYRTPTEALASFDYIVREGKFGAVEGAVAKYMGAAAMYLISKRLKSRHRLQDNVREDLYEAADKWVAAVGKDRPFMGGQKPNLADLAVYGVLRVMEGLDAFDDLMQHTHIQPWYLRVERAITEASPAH
UniProt Q00839, sequence (Q00839 whole entry): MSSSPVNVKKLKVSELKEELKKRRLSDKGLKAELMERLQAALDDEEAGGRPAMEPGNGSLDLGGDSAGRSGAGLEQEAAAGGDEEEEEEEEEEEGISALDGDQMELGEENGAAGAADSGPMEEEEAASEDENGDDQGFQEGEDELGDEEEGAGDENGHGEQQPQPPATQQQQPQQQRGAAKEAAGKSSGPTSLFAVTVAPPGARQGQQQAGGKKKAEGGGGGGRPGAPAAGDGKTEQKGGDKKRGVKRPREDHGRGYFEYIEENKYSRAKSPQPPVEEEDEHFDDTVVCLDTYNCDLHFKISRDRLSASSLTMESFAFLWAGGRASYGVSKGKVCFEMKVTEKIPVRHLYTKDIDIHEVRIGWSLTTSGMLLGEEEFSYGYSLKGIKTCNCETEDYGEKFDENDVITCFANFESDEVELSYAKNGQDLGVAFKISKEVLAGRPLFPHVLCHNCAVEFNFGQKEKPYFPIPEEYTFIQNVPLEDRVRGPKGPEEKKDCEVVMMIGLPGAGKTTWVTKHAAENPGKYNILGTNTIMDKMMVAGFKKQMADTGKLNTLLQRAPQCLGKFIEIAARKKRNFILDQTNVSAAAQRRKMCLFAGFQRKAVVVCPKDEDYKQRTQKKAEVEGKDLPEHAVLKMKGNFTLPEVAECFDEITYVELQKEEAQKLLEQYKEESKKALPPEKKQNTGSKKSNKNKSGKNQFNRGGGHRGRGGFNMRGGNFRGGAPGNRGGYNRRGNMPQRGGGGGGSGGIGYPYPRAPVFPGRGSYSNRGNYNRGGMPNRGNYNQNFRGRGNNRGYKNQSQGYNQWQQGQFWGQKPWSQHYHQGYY
UniProt P21333, sequence (P21333 whole entry): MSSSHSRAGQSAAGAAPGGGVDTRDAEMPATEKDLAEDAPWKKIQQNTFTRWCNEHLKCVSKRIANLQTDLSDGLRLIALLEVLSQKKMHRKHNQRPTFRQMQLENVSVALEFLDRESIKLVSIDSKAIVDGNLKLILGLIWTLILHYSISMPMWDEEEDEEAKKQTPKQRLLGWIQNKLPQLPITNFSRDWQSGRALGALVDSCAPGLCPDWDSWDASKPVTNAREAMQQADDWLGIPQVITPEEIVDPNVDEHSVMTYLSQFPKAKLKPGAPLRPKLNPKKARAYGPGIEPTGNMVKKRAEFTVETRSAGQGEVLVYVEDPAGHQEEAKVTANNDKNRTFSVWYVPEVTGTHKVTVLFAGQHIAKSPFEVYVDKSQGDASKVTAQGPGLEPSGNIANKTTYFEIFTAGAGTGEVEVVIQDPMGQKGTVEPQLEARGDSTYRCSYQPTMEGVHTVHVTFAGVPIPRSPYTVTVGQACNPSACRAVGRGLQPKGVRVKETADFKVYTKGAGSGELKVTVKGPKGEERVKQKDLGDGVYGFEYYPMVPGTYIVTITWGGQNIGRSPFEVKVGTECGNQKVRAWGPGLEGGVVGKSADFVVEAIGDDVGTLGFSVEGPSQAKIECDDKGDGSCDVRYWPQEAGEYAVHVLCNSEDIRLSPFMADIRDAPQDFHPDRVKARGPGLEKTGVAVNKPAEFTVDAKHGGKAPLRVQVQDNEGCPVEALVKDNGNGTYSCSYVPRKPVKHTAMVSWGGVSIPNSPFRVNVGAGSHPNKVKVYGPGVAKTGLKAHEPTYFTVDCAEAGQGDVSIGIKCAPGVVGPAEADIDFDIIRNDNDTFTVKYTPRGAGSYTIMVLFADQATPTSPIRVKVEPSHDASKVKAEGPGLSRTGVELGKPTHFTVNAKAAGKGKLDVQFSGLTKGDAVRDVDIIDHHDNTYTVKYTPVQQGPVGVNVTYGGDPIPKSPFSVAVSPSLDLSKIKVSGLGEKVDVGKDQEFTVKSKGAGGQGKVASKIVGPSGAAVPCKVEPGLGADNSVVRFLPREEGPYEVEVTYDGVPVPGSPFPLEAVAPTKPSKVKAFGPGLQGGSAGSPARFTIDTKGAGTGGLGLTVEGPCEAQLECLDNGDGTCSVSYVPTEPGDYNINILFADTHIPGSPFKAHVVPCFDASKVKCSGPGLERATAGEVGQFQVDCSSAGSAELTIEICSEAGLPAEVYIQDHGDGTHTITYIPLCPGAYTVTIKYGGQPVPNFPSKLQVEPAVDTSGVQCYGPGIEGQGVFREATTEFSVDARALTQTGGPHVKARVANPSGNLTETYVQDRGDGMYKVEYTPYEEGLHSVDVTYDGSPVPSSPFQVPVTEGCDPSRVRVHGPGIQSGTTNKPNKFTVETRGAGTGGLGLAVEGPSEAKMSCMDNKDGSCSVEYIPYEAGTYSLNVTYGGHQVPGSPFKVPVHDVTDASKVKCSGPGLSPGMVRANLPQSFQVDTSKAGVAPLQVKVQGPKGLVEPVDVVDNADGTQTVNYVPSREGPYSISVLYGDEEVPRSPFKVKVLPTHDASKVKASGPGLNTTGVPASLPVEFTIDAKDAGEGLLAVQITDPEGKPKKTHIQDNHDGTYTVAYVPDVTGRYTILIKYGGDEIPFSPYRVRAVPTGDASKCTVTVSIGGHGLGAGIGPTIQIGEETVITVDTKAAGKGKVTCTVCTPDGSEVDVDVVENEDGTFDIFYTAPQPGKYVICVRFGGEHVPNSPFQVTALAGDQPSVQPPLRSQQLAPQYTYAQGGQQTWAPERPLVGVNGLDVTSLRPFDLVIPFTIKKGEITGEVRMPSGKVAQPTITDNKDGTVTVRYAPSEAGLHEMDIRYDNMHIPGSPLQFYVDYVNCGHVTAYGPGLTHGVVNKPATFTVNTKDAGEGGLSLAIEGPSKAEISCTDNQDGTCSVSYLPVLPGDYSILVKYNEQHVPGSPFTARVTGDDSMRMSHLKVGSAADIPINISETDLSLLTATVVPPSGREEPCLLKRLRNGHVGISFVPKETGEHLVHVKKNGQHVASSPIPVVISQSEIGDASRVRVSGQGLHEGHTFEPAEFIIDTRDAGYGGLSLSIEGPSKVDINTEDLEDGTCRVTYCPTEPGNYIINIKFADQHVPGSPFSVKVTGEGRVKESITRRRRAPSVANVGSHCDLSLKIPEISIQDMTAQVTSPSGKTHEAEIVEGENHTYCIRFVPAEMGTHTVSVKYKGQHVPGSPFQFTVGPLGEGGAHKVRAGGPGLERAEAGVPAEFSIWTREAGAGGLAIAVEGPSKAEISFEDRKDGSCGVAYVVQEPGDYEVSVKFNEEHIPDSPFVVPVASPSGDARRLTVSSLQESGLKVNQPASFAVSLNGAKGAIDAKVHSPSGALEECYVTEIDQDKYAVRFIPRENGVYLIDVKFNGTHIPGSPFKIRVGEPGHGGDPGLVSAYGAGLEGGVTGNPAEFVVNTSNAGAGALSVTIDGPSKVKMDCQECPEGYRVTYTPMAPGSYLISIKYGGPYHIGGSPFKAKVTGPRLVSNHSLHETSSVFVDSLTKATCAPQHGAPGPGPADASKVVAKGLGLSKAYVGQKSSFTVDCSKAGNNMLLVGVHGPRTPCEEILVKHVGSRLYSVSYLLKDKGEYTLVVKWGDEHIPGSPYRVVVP

Q: With “DCBLD2 (lysine site: K391) (UniProt Q96PD2)” as the target, how does the “lysine labeling ratio R10:1” value read?
A: 3.28 (inactive)

Q: For “L1CAM (lysine site: K998) (UniProt P32004)”, which “lysine labeling ratio R10:1” value is on record?
A: 6.57 (inactive)

Q: For “PTGES2 (lysine site: K233) (UniProt Q9H7Z7)”, which “lysine labeling ratio R10:1” value is on record?
A: 2.07 (inactive)

Q: TST (lysine site: K24) (UniProt Q16762) was tested. Which “lysine labeling ratio R10:1” value did it give?
A: 2.33 (inactive)

Q: “ARL6IP5 (lysine site: K158) (UniProt O75915)” was tested. Which “lysine labeling ratio R10:1” value did it give?
A: 2.7 (inactive)

Q: “RBMX (lysine site: K63) (UniProt P38159)” was tested. Which “lysine labeling ratio R10:1” value did it give?
A: 1.66 (active)

Q: Which “lysine labeling ratio R10:1” value does the source give for “CTTN (lysine site: K184) (UniProt Q14247)” here?
A: 1.5 (active)

Q: With “RPLP0 (lysine site: K106) (UniProt P05388)” as the target, how does the “lysine labeling ratio R10:1” value read?
A: 0.868 (active)

Q: For “CSF2RA (lysine site: K108) (UniProt P15509)”, which “lysine labeling ratio R10:1” value is on record?
A: 0.663 (active)

Q: For “FLNA (lysine site: K92) (UniProt P21333)”, which “lysine labeling ratio R10:1” value is on record?
A: 5.97 (inactive)

Q: For “PRDX5 (lysine site: K146) (UniProt P30044)”, which “lysine labeling ratio R10:1” value is on record?
A: 1.62 (active)

Q: UniProt P55285 (lysine site: K276) was tested. Which “lysine labeling ratio R10:1” value did it give?
A: 1.67 (active)

Q: “SPTAN1 (lysine site: K1023) (UniProt Q13813)” was tested. Which “lysine labeling ratio R10:1” value did it give?
A: 9.87 (inactive)

Q: How did the “lysine labeling ratio R10:1” value turn out when “SDF4 (lysine site: K121) (UniProt Q9BRK5)” was run?
A: 1.36 (active)

Q: How did the “lysine labeling ratio R10:1” value turn out when “FAT4 (lysine site: K2512) (UniProt Q6V0I7)” was run?
A: 2.31 (inactive)

Q: With “ATP6V0D1 (lysine site: K288) (UniProt P61421)” as the target, how does the “lysine labeling ratio R10:1” value read?
A: 1.76 (active)

Q: Which “lysine labeling ratio R10:1” value does the source give for “SLC39A10 (lysine site: K66) (UniProt Q9ULF5)” here?
A: 0.9 (active)

Q: For “MTDH (lysine site: K195) (UniProt Q86UE4)”, which “lysine labeling ratio R10:1” value is on record?
A: 1.36 (active)

Q: For “HNRNPU (lysine site: K352) (UniProt Q00839)”, which “lysine labeling ratio R10:1” value is on record?
A: 2.95 (inactive)

Q: For “PDIA6 (lysine site: K150) (UniProt Q15084)”, which “lysine labeling ratio R10:1” value is on record?
A: 4.08 (inactive)

Q: Which “lysine labeling ratio R10:1” value does the source give for “L1CAM (lysine site: K301) (UniProt P32004)” here?
A: 4.21 (inactive)

Q: “DNAJA1 (lysine site: K144) (UniProt P31689)” was tested. Which “lysine labeling ratio R10:1” value did it give?
A: 2.55 (inactive)

Q: Which “lysine labeling ratio R10:1” value does the source give for “KTN1 (lysine site: K1240) (UniProt Q86UP2)” here?
A: 5.6 (inactive)

Q: How did the “lysine labeling ratio R10:1” value turn out when “SEMA3C (lysine site: K431) (UniProt Q99985)” was run?
A: 2.67 (inactive)
